Source: PubChem BioAssay AID2073 (Sanford-Burnham Center for Chemical Genomics, 2009)
Among all 290,000 compounds or so, about 570 (0.2%) were called active. Another 1% or so got no clear call; they are omitted. No stated cut-off is given here; in the data, active means inhibition mostly above about 51% (no sharp cut-off); inconclusive means no clear call, values can overlap the other calls; inactive means mostly below about 53%. Many of the other results were omitted from the sample, so actives are more common in it than they were.

Target: Voltage-dependent N-type calcium channel subunit alpha-1B (Homo sapiens) (UniProt Q00975)
Sequence (Q00975 whole entry, looked up): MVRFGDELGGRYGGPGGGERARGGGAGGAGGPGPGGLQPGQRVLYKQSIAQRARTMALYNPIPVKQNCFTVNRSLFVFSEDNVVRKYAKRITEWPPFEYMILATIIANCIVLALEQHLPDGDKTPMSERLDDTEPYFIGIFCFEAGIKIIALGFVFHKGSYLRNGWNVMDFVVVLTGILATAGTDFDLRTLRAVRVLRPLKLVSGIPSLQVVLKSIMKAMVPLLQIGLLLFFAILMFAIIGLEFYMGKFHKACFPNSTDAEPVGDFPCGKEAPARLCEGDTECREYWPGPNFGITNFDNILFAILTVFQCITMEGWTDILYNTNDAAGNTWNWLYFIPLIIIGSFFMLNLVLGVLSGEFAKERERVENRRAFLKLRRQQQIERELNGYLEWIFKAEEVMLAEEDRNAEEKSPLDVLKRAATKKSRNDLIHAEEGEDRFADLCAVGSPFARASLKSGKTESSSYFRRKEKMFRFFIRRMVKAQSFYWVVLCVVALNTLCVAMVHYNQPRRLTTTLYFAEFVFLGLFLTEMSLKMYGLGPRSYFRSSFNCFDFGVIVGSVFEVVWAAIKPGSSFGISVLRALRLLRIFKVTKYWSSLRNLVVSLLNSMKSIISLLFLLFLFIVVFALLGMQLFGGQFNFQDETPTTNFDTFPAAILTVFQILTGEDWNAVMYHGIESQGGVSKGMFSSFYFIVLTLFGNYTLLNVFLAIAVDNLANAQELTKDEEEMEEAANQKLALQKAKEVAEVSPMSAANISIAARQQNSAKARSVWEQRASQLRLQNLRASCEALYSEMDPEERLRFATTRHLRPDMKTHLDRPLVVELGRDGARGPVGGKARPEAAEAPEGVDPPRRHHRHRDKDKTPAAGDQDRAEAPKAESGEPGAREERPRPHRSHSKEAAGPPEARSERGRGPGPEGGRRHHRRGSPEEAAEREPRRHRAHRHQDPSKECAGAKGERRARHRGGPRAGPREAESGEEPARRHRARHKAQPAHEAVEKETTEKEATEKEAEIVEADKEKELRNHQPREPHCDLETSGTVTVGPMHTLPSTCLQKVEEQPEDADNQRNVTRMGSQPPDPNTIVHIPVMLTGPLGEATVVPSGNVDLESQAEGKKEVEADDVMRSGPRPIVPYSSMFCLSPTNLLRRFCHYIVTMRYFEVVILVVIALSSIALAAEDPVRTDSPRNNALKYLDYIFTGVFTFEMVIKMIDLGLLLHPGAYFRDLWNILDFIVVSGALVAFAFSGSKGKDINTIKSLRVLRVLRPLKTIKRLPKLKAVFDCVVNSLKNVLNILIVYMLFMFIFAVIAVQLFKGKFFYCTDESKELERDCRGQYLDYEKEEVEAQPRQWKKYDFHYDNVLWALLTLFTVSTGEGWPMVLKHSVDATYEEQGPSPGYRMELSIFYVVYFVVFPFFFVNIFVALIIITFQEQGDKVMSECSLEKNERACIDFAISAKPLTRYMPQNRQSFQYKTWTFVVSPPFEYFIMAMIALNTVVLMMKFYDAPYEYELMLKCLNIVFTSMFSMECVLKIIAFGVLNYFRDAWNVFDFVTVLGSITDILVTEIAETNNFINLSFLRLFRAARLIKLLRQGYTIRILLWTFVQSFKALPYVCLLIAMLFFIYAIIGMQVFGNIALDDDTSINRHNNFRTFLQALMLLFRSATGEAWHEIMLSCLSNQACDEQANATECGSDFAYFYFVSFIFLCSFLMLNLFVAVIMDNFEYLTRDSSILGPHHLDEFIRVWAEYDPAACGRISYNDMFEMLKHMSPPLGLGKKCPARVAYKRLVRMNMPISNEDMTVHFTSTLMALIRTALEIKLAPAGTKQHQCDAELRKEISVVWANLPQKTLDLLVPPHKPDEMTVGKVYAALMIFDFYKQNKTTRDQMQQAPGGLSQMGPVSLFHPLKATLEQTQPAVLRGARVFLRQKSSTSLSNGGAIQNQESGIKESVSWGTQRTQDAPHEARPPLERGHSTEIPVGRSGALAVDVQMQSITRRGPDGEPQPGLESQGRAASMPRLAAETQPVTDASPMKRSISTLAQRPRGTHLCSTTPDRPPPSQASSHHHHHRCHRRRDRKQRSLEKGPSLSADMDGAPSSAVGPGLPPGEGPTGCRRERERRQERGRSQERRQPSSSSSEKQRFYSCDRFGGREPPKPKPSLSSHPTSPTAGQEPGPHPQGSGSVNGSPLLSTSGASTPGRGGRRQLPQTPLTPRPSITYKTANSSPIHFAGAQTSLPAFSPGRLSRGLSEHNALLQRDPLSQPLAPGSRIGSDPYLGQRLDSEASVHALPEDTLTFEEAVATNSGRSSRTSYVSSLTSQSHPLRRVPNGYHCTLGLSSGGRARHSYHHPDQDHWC
Assay: inhibitors of Mint1-CaV2.2 protein interaction, biochemical, HTRF (AID 2073)
Details: at 20 µM, stronger effect = higher value
[1] = measured here: average of repeat tests

Row | SMILES | inhibition | inhibition [1] [%]
1 | NC(=O)c1ccc2c(=O)n3c(-c4cc(Cl)c(N)c(Cl)c4)csc3nc2c1 | -27% (inactive) | 
2 | NC(=S)n1[nH]c(-c2ccc([N+](=O)[O-])cc2)c(N=Nc2ccc(O)cc2)c1=O | -5.9% (inactive) | 
3 | Cc1cc(-c2ccc(S(=O)(=O)N(C)Cc3ccccc3)cc2)on1 | 9% (inactive) | 
4 | COc1ccc(-c2nnc(SCC(=O)NC(=O)NCc3ccccc3)o2)cc1 | 55.3% (active) | 
5 | Cc1ccc(-c2[nH]c(-c3ccc(C(=O)O)cc3)nc2-c2ccccc2)cc1 | 47.8% (inactive) | 
6 | O=C(CNC(=O)c1ccc(Cl)cc1)N/N=C/C=C/c1ccccc1 | 2.8% (inactive) | 
7 | O=C(CSc1nnc(SCc2ccccc2)s1)N/N=C/C=C/c1ccco1 | 50.1% (active) | 
8 | O=C(COC(=O)/C=C/c1ccco1)NCc1ccccc1 | 13.7% (inactive) | 
9 | N=C1S/C(=C\c2ccc(-c3ccccc3C(=O)O)o2)C(=O)N1c1ccc2c(c1)OCO2 | 17.7% (inactive) | 
10 | Oc1ccc(Cl)cc1C=Nc1ccc2c3c(cccc13)CC2 | 50.4% (inactive) | 11.1
11 | CC(C)OC(=O)c1cc2c(ccn2-c2ccc(F)cc2)n1CC(=O)N1CCN(C(=O)c2ccco2)CC1 | 40.4% (inactive) | 
12 | Cc1nonc1C1CCCN1Cc1cn[nH]c1-c1ccc2c(c1)OCO2 (centres undefined) | 6.8% (inactive) | 
13 | O=C1NC(=O)/C(=C/c2ccc(N3CCOCC3)o2)N1 | 52.2% (inactive) | 3.9
14 | CC(=O)c1cccc(Nc2nc(-c3ccccc3)cs2)c1 | 0.5% (inactive) | 
15 | Cc1ccc(NC(=S)Nc2cccc3cnccc23)cc1 | 21.8% (inactive) | 
16 | Cc1ccc(N=Cc2nc(-c3ccc(C)cc3)oc2O)cc1 | 17.5% (inactive) | 
17 | CC(C)c1ccc(OCC(O)CN2CCCC2)cc1 (centres undefined) | -4.2% (inactive) | 
18 | O=C(O)c1cc(C(=O)O)cc(-c2ccc(/C=c3/sc4nc5ccccc5n4c3=O)o2)c1 | 67% (active) | 
19 | COc1cc(OC)c(C2CC(=O)N3CN(c4ccccc4C)CSC3=C2C#N)cc1OC (centres undefined) | 73.1% (active) | 
20 | N#CC1=C(N)SC(N)=C(C#N)C1c1ccc([N+](=O)[O-])cc1 | 68.2% (inactive) | 5
21 | COc1ccc(OC)c(N=c2ssnc2Cl)c1 | 27.6% (inactive) | 
